Reference: PubChem BioAssay (NCI)
About 83,000 compounds went through this panel and 20% of them were active in at least one assay; those are over-represented in the sample as a whole.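 Assay: single dose, 48 h. Readout: percent growth (0 = no net growth; negative = cell death). Active: <10.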 Values without a mark were called inactive. Calls of active or inactive are those of the source.

Key:
Test in all cases: NCI-60 one-dose screen, 48 h (100 = growth as untreated, 0 = no growth, -100 = all killed)
[1] = tested on: SK-MEL-2 melanoma; conditions: 10 µM unless noted
[2] = tested on: EKVX NSCLC; conditions: 10 µM unless noted
[3] = tested on: SN12C renal; conditions: 10 µM unless noted
[4] = tested on: UO-31 renal; conditions: 10 µM unless noted
[5] = tested on: TK-10 renal; conditions: 10 µM unless noted
[6] = tested on: ACHN renal; conditions: 10 µM unless noted
[7] = tested on: CAKI-1 renal; conditions: 10 µM
[8] = tested on: A498 renal; conditions: 10 µM unless noted
[9] = tested on: CCRF-CEM leukemia; conditions: 10 µM unless noted
[10] = tested on: MOLT-4 leukemia; conditions: 10 µM unless noted

## COc1cc(C2CC(c3ccc(Nc4nc(NCCO)nc(Nc5ccc(Cl)cc5)n4)cc3)=Nc3c(N)nc(N)nc3N2)cc(OC)c1OC (stereo unspecified)
[1]
  growth: 75.9%
[2]
  growth: 109%
[3]
  growth: 49.9%
[4]
  growth: 85.1%
[5]
  growth: 95.8%
[6]
  growth: 79.3%
[7]
  growth: 53.8%
[8]
  growth: 99.8%
[9]
  growth: 23.8%
[10]
  growth: 19.9%

## O=C1c2c(c3c4cccnc4[nH]c3c3ccc4ccccc4c23)C(=O)N1CCN1CCOCC1
[1]
  growth: 98.4%
[2]
  growth: 86.7%
[3]
  growth: 68.4%
[4]
  growth: 54.5%
[5]
  growth: 112%
[6]
  growth: 41.3%
[7]
  growth: 46.2%
[8]
  growth: 69%
[9]
  growth: 23.9%
[10]
  growth: 7.9% (active)

## CCC(CC)N1C(=O)/C(=c2\sc3n(c2=O)C2C(NN=3)N(CC)C(=O)N2CC)c2ccccc21 (stereo unspecified)
[1]
  growth: 59.4%
[2]
  growth: 48.1%
[3]
  growth: 18.2%
[4]
  growth: 39.8%
[5]
  growth: 86.5%
[6]
  growth: 32%
[7]
  growth: 39.9%
[8]
  growth: -17% (active)
[9]
  growth: 15.8%
[10]
  growth: 10%

## O=S(=O)(Nc1ccc(-c2nc(-c3cccc(O)c3)c(-c3ccnc(Br)c3)[nH]2)cc1)c1ccccc1
[1]
  growth: 23.5%
[2]
  growth: 53.3%
[3]
  growth: 44.3%
[4]
  growth: 24.7%
[5]
  growth: 55.7%
[6]
  growth: 28.4%
[7]
  growth: 25.6%
[8]
  growth: 49.4%
[9]
  growth: -2.56% (active)
[10]
  growth: -20.9% (active)

## O=S(=O)(Nc1ccc(-n2cnc3cc(-c4ccc(O)cc4)ccc32)cc1)C1CC1
[1]
  growth: 95%
[2]
  growth: 101%
[3]
  growth: 88.3%
[4]
  growth: 55.6%
[5]
  growth: 111%
[6]
  growth: 78.1%
[7]
  growth: 66.3%
[8]
  growth: 66%
[9]
  growth: 79.4%
[10]
  growth: 72%

## O=C(NCCCNc1cc(-c2cn(-c3ccccc3)nc2-c2cccc(O)c2)ccn1)Nc1cc(C(F)(F)F)cc(C(F)(F)F)c1
[1]
  growth: 88.1%
[2]
  growth: 73.3%
[3]
  growth: 79.4%
[4]
  growth: 51.4%
[5]
  growth: 93.4%
[6]
  growth: 92.6%
[7]
  growth: 74.1%
[8]
  growth: 71.4%
[9]
  growth: 63.1%
[10]
  growth: 43.3%

## Cc1ccc(-c2cc(-c3cccc4ccccc34)n3c(n2)nc2ccccc23)cc1
[1]
  growth: 105%
[2]
  growth: 78.7%
[3]
  growth: 61.2%
[4]
  growth: 37.9%
[5]
  growth: 69.1%
[6]
  growth: 24.8%
[7]
  growth: 23.1%
[8]
  growth: 52.5%
[9]
  growth: 37.5%
[10]
  growth: 4.63% (active)

## O=C(N/N=C\c1ccc(Cl)cc1)c1ccc2nc(-c3ccc(Br)cc3)[nH]c2c1
[1]
  growth: 82.7%
[2]
  growth: 0.288% (active)
[3]
  growth: -14.6% (active)
[4]
  growth: 15.9%
[5]
  growth: -26.8% (active)
[6]
  growth: -12.6% (active)
[7]
  growth: -17.8% (active)
[8]
  growth: 65.4%
[9]
  growth: 26.3%
[10]
  growth: 11.6%

## Nc1cc(F)ccc1NC(=O)c1ccc(NC(=O)C/C=C/c2cccnc2)cn1
[1]
  growth: 9.74% (active)
[2]
  growth: 49.7%
[3]
  growth: 20.1%
[4]
  growth: 5.53% (active)
[5]
  growth: 22.3%
[6]
  growth: 31.3%
[7]
  growth: 33.9%
[8]
  growth: -13.2% (active)
[9]
  growth: 15.1%
[10]
  growth: 24.7%

## Oc1ccc(CSc2nnc(-c3cnccn3)n2-c2ccccc2)c2cccnc12
[1]
  growth: 42.6%
[2]
  growth: 44%
[3]
  growth: 24.5%
[4]
  growth: 10.7%
[5]
  growth: 37.7%
[6]
  growth: 15.4%
[7]
  growth: 16.7%
[8]
  growth: 10.9%
[9]
  growth: 16.7%
[10]
  growth: 21.3%

## NS(=O)(=O)c1ccc(Nc2nc(N/N=C/c3ccc([N+](=O)[O-])cc3)nc(Nc3ccccc3)n2)cc1
[1]
  growth: 18.2%
[2]
  growth: 83.7%
[3]
  growth: 27.4%
[4]
  growth: 81.9%
[5]
  growth: 93.8%
[6]
  growth: 82.6%
[7]
  growth: 50.6%
[8]
  growth: 18.5%
[9]
  growth: 11.8%
[10]
  growth: 11.9%

## COc1ccc2oc3c4[nH]c5ccccc5c4c4c(c3c2c1)C(=O)N(O)C4=O
[1]
  growth: 107%
[2]
  growth: 97.8%
[3]
  growth: 94.7%
[4]
  growth: 82.2%
[5]
  growth: 140%
[6]
  growth: 97.9%
[7]
  growth: 80.4%
[8]
  growth: 75.4%
[9]
  growth: 91.4%
[10]
  growth: 116%

## COc1ccc(-c2nc(SCC(C)C)nc(N/N=C\c3cccc([N+](=O)[O-])c3)c2C#N)cc1
[1]
  growth: 86.2%
[2]
  growth: 47.7%
[3]
  growth: 43.3%
[4]
  growth: -36.4% (active)
[5]
  growth: 91.4%
[6]
  growth: 8.66% (active)
[7]
  growth: 31.8%
[8]
  growth: 47.6%
[9]
  growth: 80.9%
[10]
  growth: 75.1%

## CCCCCCCCNC(=O)c1ccc(Cn2c(CCCC)nc3c(N)nc4ccccc4c32)cc1
[1]
  growth: 95.4%
[2]
  growth: 62.8%
[3]
  growth: -77.3% (active)
[4]
  growth: 11.8%
[5]
  growth: 78.8%
[6]
  growth: 26.6%
[7]
  growth: -1.97% (active)
[8]
  growth: 68%
[9]
  growth: -1.62% (active)
[10]
  growth: -7.07% (active)

## COc1cc2cc(Oc3ccc(NC(=O)c4cccc(C(F)(F)F)c4)cc3)c(C)nc2cc1OCCN(C)C
[1]
  growth: 108%
[2]
  growth: 83%
[3]
  growth: 84.1%
[4]
  growth: 84%
[5]
  growth: 98%
[6]
  growth: 86.6%
[7]
  growth: 75.2%
[8]
  growth: 100%
[9]
  growth: 41%
[10]
  growth: 67.1%

## C/C(=C(/C)C1CC1CCN(C(=O)c1ccccn1)S(=O)(=O)c1ccc(C)cc1)C1CCCCC1 (stereo unspecified)
[1]
  growth: 101%
[2]
  growth: 77.6%
[3]
  growth: 98.2%
[4]
  growth: 86.4%
[5]
  growth: 105%
[6]
  growth: 99.3%
[7]
  growth: 78.9%
[8]
  growth: 94.6%
[9]
  growth: 92.5%
[10]
  growth: 88.2%

## CC(C)c1nn(-c2ccccc2)c(N2CCCCC2)c1/C=N/NC(N)=S
[1]
  growth: 104%
[2]
  growth: 82.1%
[3]
  growth: 89.9%
[4]
  growth: 64.5%
[5]
  growth: 113%
[6]
  growth: 87.2%
[7]
  growth: 69.2%
[8]
  growth: 66.2%
[9]
  growth: 89.7%
[10]
  growth: 83.6%

## CC(=O)Nc1ccc(C)c(Nc2cc(-c3ccc(-n4cccn4)cc3)[nH]n2)c1
[1]
  growth: 3.79% (active)
[2]
  growth: 74.7%
[3]
  growth: 60.9%
[4]
  growth: 60.6%
[5]
  growth: 89.6%
[6]
  growth: 65.8%
[7]
  growth: 47.2%
[8]
  growth: 27.3%
[9]
  growth: 26.1%
[10]
  growth: 47.8%

## Cc1ccc(/C=C/CC(=O)Nc2ccc(C(=O)Nc3ccc(F)cc3N)nc2)cn1
[1]
  growth: 31.3%
[2]
  growth: 49.8%
[3]
  growth: 57.6%
[4]
  growth: 25.3%
[5]
  growth: 6.58% (active)
[6]
  growth: 31.6%
[7]
  growth: 26.4%
[8]
  growth: -3.27% (active)
[9]
  growth: 17.8%
[10]
  growth: 18.1%

## C#C[C@]1(O)CC[C@H]2[C@@H]3CC=C4c5sc(Nc6cc(OC)ccc6OC)nc5CC[C@]4(C)[C@H]3CC[C@@]21C
[1]
  growth: 31.8%
[2]
  growth: 42.9%
[3]
  growth: 49%
[4]
  growth: 12.8%
[5]
  growth: 84.7%
[6]
  growth: 36.5%
[7]
  growth: 28%
[8]
  growth: -28.3% (active)
[9]
  growth: 13.9%
[10]
  growth: -5.93% (active)

## O=C(COc1ccc(C2SCC(=O)N2c2ccc(F)cc2)cc1)c1ccccc1 (stereo unspecified)
[1]
  growth: 99.8%
[2]
  growth: 86.9%
[3]
  growth: 97.1%
[4]
  growth: 78.6%
[5]
  growth: 131%
[6]
  growth: 95.6%
[7]
  growth: 66%
[9]
  growth: 95.8%
[10]
  growth: 92.5%

## O=C(CCCCCCN1CC(=O)N2[C@@H](c3cccc(Cl)c3)c3[nH]c4ccccc4c3C[C@H]2C1=O)NO
[1]
  growth: 56%
[2]
  growth: 70.1%
[3]
  growth: 65.7%
[4]
  growth: 60.3%
[5]
  growth: 57.1%
[6]
  growth: 87.1%
[7]
  growth: 47.7%
[8]
  growth: 72.8%
[9]
  growth: 17.1%
[10]
  growth: 17.5%

## COc1ccc(CCN2C(=O)/C(=C/c3nc(CO)cs3)SC2=S)cc1
[1]
  growth: 96.9%
[2]
  growth: 95.2%
[3]
  growth: 83.6%
[4]
  growth: 34%
[5]
  growth: 61.6%
[6]
  growth: 72.7%
[7]
  growth: 63.4%
[9]
  growth: 67.6%
[10]
  growth: 87.5%

## COc1ccc(NS(=O)(=O)c2ccc(-c3cnc(C4CC4)o3)cc2)cc1Cl
[1]
  growth: 49.9%
[2]
  growth: 38.2%
[3]
  growth: 50.4%
[4]
  growth: 51.8%
[5]
  growth: 69%
[6]
  growth: 46.1%
[7]
  growth: -22.9% (active)
[8]
  growth: 13.1%
[10]
  growth: 32.4%

## COc1cc(/C=C2\SC(=O)NC2=O)ccc1OCC(=O)Nc1ccc(C(=O)/C=C/c2cc3ccccc3nc2Cl)cc1
[1]
  growth: 103%
[2]
  growth: 77%
[3]
  growth: 93.5%
[4]
  growth: 66.1%
[5]
  growth: 104%
[6]
  growth: 93.8%
[7]
  growth: 80.3%
[8]
  growth: 111%
[9]
  growth: 57.2%
[10]
  growth: 51.4%

## COc1cc(/C=C/C(=O)c2ccc(N3CCN(C)CC3)cc2)ccc1F
[1]
  growth: 115%
[2]
  growth: 88.4%
[3]
  growth: 81.2%
[4]
  growth: 56.5%
[5]
  growth: 124%
[6]
  growth: 79%
[7]
  growth: 63.6%
[8]
  growth: 98.7%
[10]
  growth: 88.5%
